# Experimental data reported in PubChem BioAssay AID602243 (Broad Institute, 2012).
# The list shows a part of the results. The source made the active and inactive calls. No rule for the calls is given here.
# Test: V. cholerae lux activation without autoinducers – BH1578 luxS cqsA deficient, cherry-pick, plate reader, dose response (AID 602243)
# Details: V. cholerae BH1578 lux reporter, luminescence, 6 h; series mostly up to 50 µM
row,Compound,outcome
1,COc1cc(S(=O)(=O)N(Cc2cccs2)C2CC2)ccc1-n1cnnn1,inactive
2,O=C(NCc1ccccn1)c1c(O)c2c([nH]c1=O)CCCC2,inactive
3,COc1ccc(S(=O)(=O)N2CCN(c3cnccn3)CC2)cc1,inactive
4,CCCn1nnnc1NCc1ccc(OC)cc1,inactive
5,O=C(NCCS(=O)(=O)N1CCN(c2ccccc2)CC1)c1ccco1,inactive
6,Cc1onc(-c2ccccc2)c1C(=O)N1CCOCC1,inactive
7,CCN(CC(=O)NCc1ccc(Cl)cc1)C(=O)CSc1ccccc1,inactive
8,COc1ccc(OCc2cn3c(C)cc(C)nc3n2)cc1,inactive
9,O=C(CN1CCC(O)(c2cccc(C(F)(F)F)c2)CC1)NCCc1ccccc1,inactive
10,CCCS(=O)(=O)N1CCCC(C(=O)N2CCN(c3ccccc3)CC2)C1 (centres undefined),inactive
11,COc1ccc(Cl)cc1NC(=O)CN(C)C(=O)CNC(=O)C12CC3CC(CC(C3)C1)C2,inactive
12,CC(=O)N1CCN(C(=O)c2cc(-c3ccc(Cl)s3)nc3ccccc23)CC1,inactive
13,CCOC(=O)C1(CCOc2ccccc2)CCN(Cc2cc(OC)cc(OC)c2)CC1,inactive
14,CN(CC(=O)Nc1ccc(OC(F)(F)F)cc1)C(=O)C1CCC1,inactive
